# Reference: the supplement of paper PMC12645437, “Orthogonal IMiD-Degron Pairs Induce Selective Protein Degradation in Cells” (ACS Chemical Biology, 2025)
# The full ranking holds about 8,300 sequences; the median of “log2 fold change of degron read counts, EGFP-low vs EGFP+ sorted cells (limma voom), compound-induced degradation” is about -1.1, and the highest 2% start at about 3.2. This excerpt belongs to a sample that is enriched for the highest values.
# T1: CRBN, Q96SW2
# T1 chain: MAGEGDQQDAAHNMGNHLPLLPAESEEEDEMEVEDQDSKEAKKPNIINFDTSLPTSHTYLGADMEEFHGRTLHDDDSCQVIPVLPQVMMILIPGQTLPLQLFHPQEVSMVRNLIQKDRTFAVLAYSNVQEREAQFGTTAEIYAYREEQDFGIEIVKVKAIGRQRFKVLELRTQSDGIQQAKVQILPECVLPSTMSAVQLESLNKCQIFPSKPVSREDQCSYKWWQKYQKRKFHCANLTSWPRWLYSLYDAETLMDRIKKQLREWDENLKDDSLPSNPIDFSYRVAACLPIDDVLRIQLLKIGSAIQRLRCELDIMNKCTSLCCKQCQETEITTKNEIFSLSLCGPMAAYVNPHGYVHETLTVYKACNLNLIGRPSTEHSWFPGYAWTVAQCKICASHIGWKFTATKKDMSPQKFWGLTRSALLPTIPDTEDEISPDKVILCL
# Biological target: T1, CRBN, Q96SW2
# Test: log2 fold change of degron read counts, EGFP-low vs EGFP+ sorted cells (limma voom), compound-induced degradation; higher = more compound-induced degradation of the degron-EGFP fusion; degrons are variants of IKZF1/3 zinc finger 2; compound dose not given here
# Details: Jurkat, 18 h
# [1] = compound: compound 19 (5-tert-butyl-thalidomide)
# [2] = compound: compound 22 (5-morpholino-thalidomide)
# [3] = compound: compound 33 (diphenyl IMiD analogue)
# 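Note: pooled lentiviral library of zinc finger degron-EGFP fusions in mCherry-positive Jurkat cells, FACS-sorted after compound exposure, with degron abundance counted by next-generation sequencing.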
Sequence,log2 fold change of degron read counts [1],log2 fold change of degron read counts [2],log2 fold change of degron read counts [3],log2 fold change of degron read counts (compound: thalidomide)
"FRCPQCGARFTQKGNLLRHIKL [46F_47R_49P_50Q_52G_53A_54R_55F_67L_, Q9UKT9]",-2.3,-2.09,-1.12,-1.27
"FLCPQCGAKFTQKGNLLRHIKL [46F_47L_49P_50Q_52G_53A_54K_55F_67L_, Q9UKT9]",-2.44,-2.82,-1.39,-0.831
"FKCEVCGAQFTQKGNLLRHIKL [46F_47K_49E_50V_52G_53A_54Q_55F_67L_, Q9UKT9]",-0.0625,-2.24,-2.07,-0.411
"FFCEICGRAFTQKGNLLRHIKL [46F_47F_49E_50I_52G_53R_54A_55F_67L_, Q9UKT9]",0.601,-0.248,0.402,-1.11
"FKCEICGHPFTQKGNLLRHIKL [46F_47K_49E_50I_52G_53H_54P_55F_67L_, Q9UKT9]",-2.59,-2.5,-2.61,-0.946
"FKCPICGRFFTQKGNLLRHIKL [46F_47K_49P_50I_52G_53R_54F_55F_67L_, Q9UKT9]",-1.81,-1.89,-2.21,-1.32
"FRCDICGANFTQKGNLLRHIKL [46F_47R_49D_50I_52G_53A_54N_55F_67L_, Q9UKT9]",-1.48,-1.55,0.418,-0.326
"FDCNVCGAYFTQKGNLLRHIKL [46F_47D_49N_50V_52G_53A_54Y_55F_67L_, Q9UKT9]",-1.56,-2.08,-0.374,-0.686
"FICSVCGHEFTQKGNLLRHIKL [46F_47I_49S_50V_52G_53H_54E_55F_67L_, Q9UKT9]",-3.46,-3.92,-3.21,-3.41
"FICPVCGAQFTQKGNLLRHIKL [46F_47I_49P_50V_52G_53A_54Q_55F_67L_, Q9UKT9]",-0.745,2.74,2.89,2.73
"FQCPVCGAQFTQKGNLLRHIKL [46F_47Q_49P_50V_52G_53A_54Q_55F_67L_, Q9UKT9]",0.712,2.48,2.51,3.59
"FGCPVCGAQFTQKGNLLRHIKL [46F_47G_49P_50V_52G_53A_54Q_55F_67L_, Q9UKT9]",3.8,2.65,1.73,1.07
"FHCPVCGAQFTQKGNLLRHIKL [46F_47H_49P_50V_52G_53A_54Q_55F_67L_, Q9UKT9]",1.78,2.55,2.19,1.13
"FDCPVCGAQFTQKGNLLRHIKL [46F_47D_49P_50V_52G_53A_54Q_55F_67L_, Q9UKT9]",1.44,0.833,1.04,2.23
"FNCPVCGAQFTQKGNLLRHIKL [46F_47N_49P_50V_52G_53A_54Q_55F_67L_, Q9UKT9]",2.01,1.68,0.869,0.953
"FLCDVCGALFTQKGNLLRHIKL [46F_47L_49D_50V_52G_53A_54L_55F_67L_, Q9UKT9]",-2.27,-2.28,-1.03,-1.23
"FNCPVCGAVFTQKGNLLRHIKL [46F_47N_49P_50V_52G_53A_54V_55F_67L_, Q9UKT9]",0.592,0.118,0.729,0.198
